Inconclusive results are not listed. A number with no mark means an inactive call. The source made the active and inactive calls. Calls come from the whole dose curve; as a rule, active = well fitted cell-killing curve with a large enough effect; inconclusive = small, poorly fitted or top-dose-only effect, or another doubt; inactive = flat fitted curve, though single readings scatter.
assay: Vero cells viability counterscreen for qRT-PCR qHTS assay of selected Zika virus inhibitors; conditions: CellTiter-Glo ATP luminescence, 24 h; series mostly up to 41.8 µM; activity change, negative = cytotoxicity: at the top concentration
From the text: Assay Submitters (PI): Avindra Nath, Ph.D., National Institute of Neurological Disorders and Stroke (NINDS), Bethesda, MD Radhakrishnan Padmanabhan, Ph.D., Georgetown University (GU), Washington D.C. Zika Virus causes congenital defects, including microcephaly and is associated with Guillain-Barre syndrome, eningoencephalitis and myelitis in infected adult. […] Using a target-based approach, we hope to establish a screening paradigm to uncover novel, cell-active NS2B-NS3 protease (Zika Virus) specific inhibitors from NCATS' collection of small molecules using qHTS. […] Four assay panel was created to identify potential Zika Virus inhibitors. Namely, (1) GU unlinked NS2B-NS3 AMC tagged protease qHTS, (2) GU unlinked NS2B-NS3 Rhodamine tagged protease qHTS, (3) NINDS linked NS2B-NS3 AMC tagged protease qHTS, (4) NINDS linked NS2B-NS3 Rhodamine tagged protease qHTS. Inhibitors of the Zika virus primary screens are confirmed using qRT-PCR secondary assays, mCherry orthogonal assay, and Vero cells viability counterscreen. Cytotoxic compounds identified in the Vero cell viability counterscreen were excluded from the list of potential Zika virus inhibitors. Early Translation Branch (ETB) National Center for Advancing Translational Sciences (NCATS), Rockville, MD National Institute of Health (NIH), Bethesda, Maryland
Vero Cell Viability Assay: Vero cell cytotoxicity was determined using a luminescent readout with CellTiter Glo reagent (Promega, Madison, WI), which is based on measuring the ATP content within cells. Briefly, 4 uL of Vero cells at 2.5 x 10^5 cells/mL in DMEM containing 4% FBS were dispensed into 1536-well solid bottom tissue treated white plate using a Multidrop Combi dispenser (Thermo Scientific). Plates were incubated at 37 degrees C, 95% humidity, and 5% CO2 overnight to allow for cell attachment. Compounds were dissolved in DMSO at different concentrations and transferred via pintool (Wako Automation), for a final concentration of 57 uM - 0.029 uM. Plates were again incubated for 24 hours, followed by a 2 uL addition of CellTiter Glo. Finally, plates were incubated for 30 minutes at 37 degrees C and 5% CO2 before being read on a ViewLux (Perkin Elmer) for luminescence.

SMILES | activity change, negative = cytotoxicity | Potency
Cc1cccc(C)c1NS(=O)(=O)c1ccc(NS(=O)(=O)c2ccc3c(c2)OCCO3)cc1 | -20.5% | 
Oc1c(Cl)cc(Cl)c(Cl)c1Cc1c(O)c(Cl)cc(Cl)c1Cl |  | 35.5 µM (active)
O=C(O)c1ccc2c(ccc3nn(-c4ccc(/C=C/c5ccc(-n6nc7ccc8cc(C(=O)O)ccc8c7n6)cc5[S+](=O)([O-])[O-])c([S+](=O)([O-])[O-])c4)nc32)c1 | 2.1% [at 31.5 µM] | 
CC[C@H](C)[C@H]1O[C@]2(CC[C@@H]1C)C[C@@H]1C[C@@H](C/C=C(\C)[C@@H](O[C@H]3C[C@H](OC)[C@@H](O[C@H]4C[C@H](OC)[C@@H](O)[C@H](C)O4)[C@H](C)O3)[C@@H](C)/C=C/C=C3\CO[C@@H]4[C@H](O)C(C)=C[C@@H](C(=O)O1)[C@]34O)O2 |  | 11.2 µM (active)
O=C(Nc1cc(C(F)(F)F)cc(C(F)(F)F)c1)c1cc(Cl)ccc1O | 0.248% | 
CCOc1ccc(-c2cc(NC(=O)c3c(F)cccc3F)c(C(=O)O)s2)cc1 | 1.74% | 
O=C(c1cc(O)c(O)c([N+](=O)[O-])c1)c1ccccc1F | -1.36% | 
COc1cc(Nc2nc3ccccc3nc2NS(=O)(=O)c2cccc(NC(=O)c3ccc(C)c(OC)c3)c2)cc(OC)c1 | -7.94% | 
CC(=O)O[C@@H]1C[C@]2(C)[C@@]3(CCC4[C@@]5(C)CC[C@H](O[C@@H]6O[C@H](C(=O)O)[C@@H](O)[C@H](O[C@@H]7O[C@H](CO)[C@H](O)[C@H](O)[C@H]7O[C@@H]7O[C@@H](C)[C@H](O)[C@@H](O)[C@H]7O[C@@H]7OC[C@](O)(CO)[C@H]7O)[C@H]6O[C@@H]6O[C@H](CO)[C@H](O)[C@H](O)[C@H]6O)C(C)(C)C5CC[C@]42C)O[C@@H](O)[C@]12C3CC(C)(C)[C@@H](OC(=O)/C=C/c1ccc(O)c(O)c1)[C@@H]2OC(=O)/C=C/c1ccccc1 (stereo partly drawn) | 2.61% [at 7.93 µM] | 
O=C(O)Cn1nnc(-c2cc(N3CCC(Oc4cc(F)ccc4Br)CC3)no2)n1 | -3.72% | 
O=C(Nc1ccc(Oc2ccc(Cl)cc2)c(Cl)c1)c1cc(I)cc(I)c1O | 1.12% | 
O=C(O)c1cccc(-c2ccc(-c3cn(C(=O)N4CCCCC4Cc4ccccc4)nn3)cc2)c1 (stereo not drawn) | 7.83% [at 31.5 µM] | 
CC(C)=CCc1c2c(c3occ(-c4ccc(O)c(O)c4)c(=O)c3c1O)C=CC(C)(C)O2 |  | 8.91 µM (active)
CC(C)(C)Sc1c(CC(C)(C)C(=O)O)n(Cc2ccc(Cl)cc2)c2ccc(OCc3ccc4ccccc4n3)cc12 | -21.7% | 
Oc1cc2ccccc2c2ccccc12 |  | 11.2 µM (active)
COc1cccc(-n2nc(C(=O)O)cc2-c2ccc(C3CCCCC3)c(Cl)c2)c1 | -0.0617% [at 31.5 µM] | 
COc1cc(/C=C(\C#N)C(=O)Nc2nnc(C(F)(F)F)s2)ccc1OCc1ccc(C(F)(F)F)cc1C(F)(F)F | 3.82% | 

SMILES | activity change, negative = cytotoxicity | Potency
O=C(O)C1(Cc2cccc(Nc3nccs3)n2)CCC(Oc2cccc(Cl)c2F)CC1 (stereo not drawn) | -0.248% | 
Cc1ccn(-c2ccc(-c3ncco3)cc2)c(=O)c1-c1ccc2nc(N)ncc2c1 | -2.48% | 
Cc1ccc2[nH]c(=O)c(C3=NN(C(=O)CCC(=O)O)C(c4ccc(Br)cc4)C3)c(-c3ccccc3)c2c1 (stereo not drawn) | 5.86% [at 31.5 µM] | 
CCCCCCCOc1cc2c(cc1/C(C)=C/c1ccc(C(=O)O)cc1)C(C)(C)CCS2(=O)=O | -9.56% [at 31.5 µM] | 
CCCCCc1ccc(/C=C/C(=O)Nc2cc(Cl)ccc2C(=O)O)cc1 | -16.7% [at 31.5 µM] | 
COc1ccc(NS(=O)(=O)c2ccc(NS(=O)(=O)c3ccc4c(c3)OCCO4)cc2)cc1 | -23.1% | 
C/C(=C\c1ccc(C(=O)O)cc1)c1ccc2c(c1)C(C)(C)CCC2(C)C | -10.7% | 
COc1cc(/C=C/c2ccccc2)c(C(=O)O)c(O)c1CC=C(C)C | -3.97% [at 31.5 µM] | 
CCc1oc2ccccc2c1C(=O)c1cc(Br)c(O)c(Br)c1 | -18% | 
CC(Oc1ccccc1)C(=O)Nc1ccc(C(=O)OCc2cc(=O)n3nc(C4CC4)sc3n2)cc1 (stereo not drawn) | -16.1% | 
CO[C@H]1C[C@@H](O[C@@H]2/C(C)=C/C[C@@H]3C[C@@H](C[C@]4(CC[C@H](C)[C@@H](C5CCCCC5)O4)O3)OC(=O)[C@@H]3C=C(C)/C(=N/O)[C@H]4OC/C(=C\C=C\[C@@H]2C)[C@]43O)O[C@@H](C)[C@H]1O |  | 25.1 µM (active)
CCOC(=O)c1ccc(N2C(=O)c3n[nH]c(-c4cccs4)c3C2c2ccc(C(C)(C)C)cc2)cc1 (stereo not drawn) | -6.72% [at 31.5 µM] | 
COc1cnc(-c2ccc(Cn3c(CC(C)(C)C(=O)O)c(SC(C)(C)C)c4cc(OC[C@@H]5Cc6ccccc6N5C(C)=O)ccc43)cc2)nc1 | 0.74% [at 31.5 µM] | 
O=C(N/N=C/c1ccc(O)c(O)c1)c1cc2ccccc2cc1O | -8.44% | 
CC1(C)CCC(C)(C)c2cc3c(cc21)Sc1ccccc1N=C3c1ccc(C(=O)O)cc1 | -1.86% | 
COc1cc2c(c(O)c1OC/C=C(\C)CC/C=C(/C)CCC=C(C)C)CN(C(CCC(=O)O)C(=O)O)C2=O (stereo not drawn) | 4.57% [at 14.9 µM] | 

Source: PubChem BioAssay AID1347170 (National Center for Advancing Translational Sciences (NCATS), 2019)
